Only some compounds are listed: those with a hit (about 2.7% of all), similar ones and a draw of the others.
MsrA inh: inhibitors of bovine MsrA. purified bovine MsrA, absorbance read-out. inhibition, % at 15.5 µM. actives 0.75% (n = 360,000). AID 651718; in the data active = inhibition above about 4.5%;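 also: 0% = vehicle wells with enzyme and 100% = reference inhibitor wells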
rCAG binder-1: binds r(CAG) RNA repeats; r(CAG) RNA repeat, TO-PRO-1 dye displacement fluorescence; inhibition, % at 3 µM; actives 1.3% (n = 370,000); AID 651821;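 active = inhibition above the plate cutoff, the mean of all test compounds on that plate plus 3 SD, cut at about 35% in these data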;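 also: 0% = DMSO alone and 100% = 100 µM mitoxantrone as full dye displacement; higher means more dye released from RNA so lower well fluorescence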
NadD inh: NadD (S. aureus) enzyme inhibition; purified NadD enzyme, colorimetric absorbance read-out; inhibition, % at 20 µM; actives 0.78% (n = 360,000); AID 602399; in the data active = inhibition above about 26%
bovine MsrA act: activates bovine MsrA enzyme. activation, % at 10.6 µM. actives 0.3% (n = 360,000). purified bovine MsrA, absorbance read-out. AID 602163; in the data active = activation above about 7.5%;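 also: 0% = vehicle and 100% = reference activator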
rCAG bind conf: r(CAG) RNA repeat binding, confirmation | shares compounds with rCAG binder-1 | TO-PRO-1 dye displacement fluorescence | inhibition, % at 3 µM | actives 70% (n = 4,300) | AID 652065;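 active = inhibition above a per-plate cutoff, the mean inhibition of sample wells plus 3 SD, cut at about 35% in these data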;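 also: loss of TO-PRO-1 fluorescence as compound displaces dye from 1x1 AA loop RNA; 0% = DMSO only wells and 100% = 100 µM mitoxantrone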
dCAG dye counter: counter-screen for rCAG RNA binders: DNA CAG dye complex inhibitors | inhibition, % at 3 µM | shares compounds with rCAG binder-1 | d(CAG) DNA oligo TO-PRO-1 dye displacement, fluorescence | actives 94% (n = 4,300) | AID 652068;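 active = inhibition above its plate's cutoff, the mean test-well inhibition plus 3 SD, cut at about 4.8% in these data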;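 also: 0% = DNA dye mix with DMSO and 100% = 100 µM mitoxantrone; hits displace the dye from DNA and so lower well fluorescence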
DNA CAG DR: counter-screen for rCAG binders: inhibitors of DNA CAG TO-PRO-1 complex; DNA CAG/GTC duplex TO-PRO-1 dye displacement fluorescence; shares compounds with rCAG binder-1; AID 686960; actives 20% (n = 250); IC50, µM; in the data active = IC50 below about 10 µM
dCAG TOPRO ctr: inhibits DNA CAG/GTC TO-PRO-1 complex, rCAG binder counter-screen; shares compounds with rCAG binder-1; d(CAG) DNA duplex TO-PRO-1 dye displacement, fluorescence; IC50, µM; actives 80% (n = 30)
rCAG binder-2: binds r(CAG) RNA repeats in late stage dose response. shares compounds with rCAG binder-1. actives 100% (n = 30). AID 720651. IC50, µM. r(CAG) RNA TO-PRO-1 dye displacement, fluorescence
Numbers without * were called inactive; i = inactive; . = not tested or not shown. Unless noted, no rule for the calls is given here.

SMILES	MsrA inh	rCAG binder-1	NadD inh	bovine MsrA act	rCAG bind conf	dCAG dye counter	others
CC(=O)N1c2ccc(S(=O)(=O)N(C)CC(=O)NC(C)c3ccccc3)cc2CC1C (stereo unspecified)	1.6	-4.0	-6.3	-3.1	.	.
O=C(O)c1ccc(N2N=C(c3ccccc3)CC2c2ccccc2)cc1 (stereo unspecified)	3.8	43.8*	-3.5	-4.1	46.9*	12.4*
O=C(/C=C/c1cn(-c2ccccc2)nc1-c1ccccc1)Nc1ccc(C(=O)O)cc1	1.3	44.2*	6.2	-3.4	72.9*	34.2*	DNA CAG DR=7.72*;dCAG TOPRO ctr=i;rCAG binder-2=6.78*
O=C(O)COc1ccc(/C=C/C(=O)c2ccc(C3CCCCC3)cc2)cc1	1.5	48.2*	10.3	-3.9	67.9*	28.9*
Fc1cccc2sc(Nc3nc4cc5c(cc4s3)OCO5)nc12	4.4	67.3*	27.6	-4.6	54.4*	33.2*
NS(=O)(=O)c1ccc(-c2ccc(/C=N/Nc3ccc(C(=O)O)cc3)o2)cc1	2.7	16.7	-9.7	-6.3	.	.
Cc1ccc(/C=C2\SC(=S)N(CC3CCCO3)C2=O)o1 (stereo unspecified)	0.4	46.5*	3.8	-3.7	40.1*	15.3*
CCn1c2ccccc2c2cc(NC(=O)COC(=O)c3cc(F)cc(F)c3)ccc21	.	2.8	.	.	.	.
Cc1ccc(C)c(NC(=S)N(Cc2ccc(Cl)cc2)Cc2ccc(C(=O)O)cc2)c1	1.4	44.5*	7.7	-14.3	49.0*	14.4*
CC(=O)NS(=O)(=O)c1ccc(N=NN2CCCCC2)cc1	2.0	-1.4	-2.0	-1.1	.	.
Cc1c(C(=O)O)cccc1-c1ccc(/C=N/Nc2ccc(Br)cc2)o1	2.3	50.1*	4.7	-6.8	64.4*	21.5*
Oc1c(/C=C/C=C/C=Nc2ccccc2)sc(=S)n1Cc1ccccc1	-0.2	45.7*	32.0*	-4.7	38.4*	19.8*
Cc1cc(C(=O)O)ccc1-n1c(C)cc(C=C2C(=O)c3ccccc3C2=O)c1C	3.2	42.8*	4.8	-0.3	41.1*	11.1*
Cc1nnc(N/N=C/c2c(Cl)cccc2Cl)n1N	-0.2	0.4	-2.6	5.7	.	.
CCCC1=[N+](CC)CCn2c(C)ccc21	4.4	-3.3	6.7	-6.2	.	.
O=C1N[C@H](Cc2ccccc2)COC(=O)[C@H](Cc2ccc(F)cc2)C/C=C\C[C@H]1CC(=O)N(CCO)Cc1ccccc1	-0.1	1.5	-10.9	-7.6	.	.
COc1ccc([C@H]2C[C@@H](O)[C@H](n3cc(C4CC4)nn3)CN2Cc2cccs2)cc1	0.6	2.7	-4.4	1.3	.	.
O=C(CC1S/C(=N/N=C/C=C/c2ccccc2)NC1=O)Nc1ccc(C(=O)O)cc1 (stereo unspecified)	1.5	5.4	6.4	-1.5	.	.
CCOc1ccc(C(=O)Nc2nnc(C3=COCCO3)o2)cc1	0.8	5.9	1.7	-2.8	.	.
Oc1ccc(/C=N/Nc2ccnc3cc(Cl)ccc23)c(O)c1O	1.8	38.1*	59.4*	-4.3	59.5*	28.5*	DNA CAG DR=i
COc1ccc2nc(N3C(=O)C(O)=C(C(=O)c4ccco4)C3c3ccccc3OC)sc2c1 (stereo unspecified)	-0.3	39.4*	11.4	-3.3	56.9*	21.0*
CC(NC(=O)C1CCCN(S(=O)(=O)N2CCOCC2)C1)c1ccccc1 (stereo unspecified)	0.6	-1.6	6.2	-2.9	.	.
Cc1ccc(NC(=S)N(Cc2ccc(Br)cc2)Cc2ccc(C(=O)O)cc2)cc1C	0.2	53.9*	6.8	-2.5	70.9*	31.1*	DNA CAG DR=i;dCAG TOPRO ctr=4.62*;rCAG binder-2=1.97*
CC[C@@H](CCCCCC#N)CCC(=O)N(c1ccccc1)c1ccccc1	.	2.3	.	.	.	.
CSc1nc(=S)c2[nH]c(=S)[nH]c2[nH]1	4.0	64.6*	13.3	3.2	67.6*	30.3*	DNA CAG DR=9.28*
SMILES	MsrA inh	rCAG binder-1	NadD inh	bovine MsrA act	rCAG bind conf	dCAG dye counter	others
CCS(=O)(=O)N1Cc2cc(C(=O)NCC3CC3)nc(-c3cccc(-c4cccnc4)c3)c2[C@@H]1CCO	0.4	2.4	-1.2	-1.2	.	.
COc1cc(C2c3sc(=O)[nH]c3SC3C(=O)N(c4ccc(Br)cc4)C(=O)C32)ccc1O (stereo unspecified)	-0.8	37.8*	-3.6	-8.9	23.4	8.2*
CC(C)c1ccc(/C=C/c2[nH]c(=O)[nH]c(=O)c2[N+](=O)[O-])cc1	4.0	40.2*	-2.8	-5.2	23.7	3.7
O=C(NC(=S)/C(=C1\CCCCCN1)[N+](=O)[O-])c1ccccc1	.	.	3.5	-5.0	.	.
O=C(NNc1c(Cl)cc(Cl)cc1Cl)c1cccc([N+](=O)[O-])c1	-1.1	37.4*	-8.3	-2.8	5.8	2.9
Oc1c(Br)cc(C=Nc2ccc3nc(-c4ccccc4)[nH]c3c2)c(O)c1Br	3.1	45.8*	.	.	56.1*	25.0*
Cc1ccc(NC(=O)c2ccccc2NS(=O)(=O)c2ccc(Cl)s2)cc1	-1.2	84.9*	-4.4	-3.5	71.8*	33.8*
COc1ccc(C2C(C(=O)c3ccco3)=C(O)C(=O)N2c2nnc(C)s2)cc1 (stereo unspecified)	2.6	-7.8	4.6	-4.5	.	.
N#Cc1c(-c2c(Cl)cccc2Cl)noc1/C=C/Nc1ccc(C(=O)O)cc1	3.0	43.7*	8.5	-12.6	43.5*	10.3*
Cc1ccc(/C=N/Nc2ncnc3nc[nH]c23)cc1	3.0	10.1	-4.2	-7.0	.	.
CC1(C(=O)Nc2ccc3c(c2)OCCO3)CN(S(C)(=O)=O)CC(=O)N1Cc1cccc(C(F)(F)F)c1 (stereo unspecified)	-0.8	0.9	.	.	.	.
COc1ccccc1CNS(=O)(=O)c1cc(-c2cc(C)no2)ccc1C(C)C	0.0	4.7	-4.9	-1.4	.	.
O=C(CNC(=O)c1cncc(Br)c1)Nc1ccc(F)c(F)c1F	-0.7	0.9	1.9	-0.7	.	.
CCCCC(=O)N(C)c1c(CC)nc2c(OCCC)cccn12	0.9	-0.3	0.8	-2.7	.	.
Cc1nccc(-c2cccc(N/N=C(\C#N)C(=O)c3ccccc3)c2)n1	0.4	50.8*	9.1	-2.8	34.9*	9.3*
N#Cc1c(-c2ccc(Cl)cc2)cc(-c2cccs2)nc1SCC(=O)O	1.4	65.5*	16.4	4.5	61.9*	24.9*
CC1(C)CC[C@]2(C(=O)O[C@@H]3OC(CO)[C@@H](O)[C@H](O)[C@H]3O)CC[C@]3(C)C(=CCC4[C@@]5(C)CC[C@H](O[C@@H]6OC(C(=O)O)[C@@H](O)[C@H](O)[C@H]6O)C(C)(C)C5CC[C@]43C)[C@@H]2C1 (stereo partly specified)	1.5	45.7*	18.3	-2.3	45.0*	11.5*	DNA CAG DR=>29.9
COc1cccc(CN(C)C[C@H]2OCc3cnnn3CCCC(=O)N([C@H](C)CO)C[C@@H]2C)c1	-0.9	1.7	-0.8	-8.4	.	.
